Compound activity deposited in PubChem BioAssay by National Center for Advancing Translational Sciences (NCATS).
DT40 TDP1 no CPT: qHTS for Inhibitors of human tyrosyl-DNA phosphodiesterase 1 (TDP1): qHTS in cells in absence of CPT | Potency, µM (highest dose often 46.2 µM), for inactives: at the highest dose activity change, negative = growth inhibition, usual class: inhibitors | 420,000 tested, 15% active | DT40 Tdp1-/- hTDP1 cells, no CPT, ATP luminescence, 48 h; also: potency is read from the fitted curve at half-maximal effect; nearly all actives have a fitted effect of over 55% in size
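Chicken DT40 Tdp1-/- cells stably complemented with human TDP1 were seeded at 400 cells/well with DMSO in place of 20 nM camptothecin. After compound pinning, cells grew at least 48 hr at 37 °C; viability read by CellTiter-Glo luminescence.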
RORgamma inh: inhibitors of mouse ROR gamma transcriptional activity; P51450; 310,000 tested, 5.4% active; Drosophila S2 Gal4-RORgamma UAS-luciferase reporter, 20 h; Potency, µM (titrated, usually from 53.6 µM), without a hit: at the highest dose activity change, negative = inhibition, hits mostly inhibitors; also: potency is read from the fitted curve at half-maximal effect; nearly all actives have a fitted effect of over 60% in size
Target sequence (P51450 whole entry, looked up, the tested form may be a part): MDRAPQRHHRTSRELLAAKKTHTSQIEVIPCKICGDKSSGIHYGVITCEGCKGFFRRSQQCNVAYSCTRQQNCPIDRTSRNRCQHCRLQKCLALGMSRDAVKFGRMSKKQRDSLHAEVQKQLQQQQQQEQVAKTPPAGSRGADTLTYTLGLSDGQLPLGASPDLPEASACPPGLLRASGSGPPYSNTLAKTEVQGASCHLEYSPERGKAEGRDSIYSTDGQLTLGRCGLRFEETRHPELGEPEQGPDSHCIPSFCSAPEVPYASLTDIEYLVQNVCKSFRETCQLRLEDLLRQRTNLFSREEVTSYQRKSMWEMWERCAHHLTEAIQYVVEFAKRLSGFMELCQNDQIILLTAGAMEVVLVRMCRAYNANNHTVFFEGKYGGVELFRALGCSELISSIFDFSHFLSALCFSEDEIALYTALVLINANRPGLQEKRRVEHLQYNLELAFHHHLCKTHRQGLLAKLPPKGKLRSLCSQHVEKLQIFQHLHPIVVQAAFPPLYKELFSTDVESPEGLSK
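Luciferase reporter read in Schneider cells carrying Gal4-RORγ (mouse) and UAS-Photinus luciferase; cells given compound 1 h before 700 uM copper sulfate induction, then incubated 20 h at ambient temperature.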
TDP1 cell CPT: growth inhibition of DT40 Tdp1-/-;hTDP1 cells with camptothecin (screen for TDP1 inhibitors); 420,000 tested, 12% active; Potency, µM (series often up to 46.2 µM), for the others: at the top dose activity change, negative = growth inhibition, most hits filed as inhibitors; chicken DT40 Tdp1-/-;hTDP1 cells + 20 nM CPT, ATP luminescence, 48 h; AID 686979; also: potency is read from the fitted curve at half-maximal effect; nearly all actives have a fitted effect of over 55% in size
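Cell growth measured by CellTiter-Glo luminescence after a minimum 48 h, 37 C compound exposure with 20 nM CPT in Tdp1-knockout DT40 cells stably expressing hTDP1, seeded 400/well; qHTS titration format.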
IL1B secr inh: blocks inflammasome-driven IL-1 beta release. AID 743279. THP-1 LPS/ATP IL-1B secretion, AlphaLISA, 16 h; hits give low values. 360,000 tested, 4.7% active. activity change, % at 57.5 µM; in the data active = activity change below about -50%; inconclusive = mostly about -30% to -49%
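Secreted IL-1B measured by AlphaLISA bead assay after 16 h compound exposure of THP-1 cells; compounds (final up to 57.5 uM) added 1 h before LPS (250 ng/mL) and ATP (1.25 mM) stimulation; lower signal means less secretion.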
ELG1 repair inh: blocks ELG1-dependent DNA repair in HEK293T cells | AID 504467 | Potency, µM (top dose mostly 46.1 µM), for inactives: top-dose activity change, negative = inhibition, hits mostly inhibitors | HEK293T ELG1-luciferase reporter, luminescence, 16 h; DNA damage induced by 5-fluorouridine | 330,000 tested, 2.3% active; also: potency is read from the fitted curve at half-maximal effect; nearly all actives have a fitted effect of over 55% in size
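Luminescence from the luciferase reporter, measured 30 min after ONE-Glo reagent at room temperature, was the read-out. Beforehand, 2,000 cells per well were exposed for 16 hr at 37 °C to 5-fluorouridine together with compound or vehicle.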
Gal4-VP16 FLuc: counter-screen for ROR gamma inhibitors: Gal4-VP16 reporter; 310,000 tested, 3.5% active; Potency, µM (highest dose often 53.6 µM), for inactives: top-dose activity, negative = inhibition, actives largely listed as inhibitors; Drosophila S2 Gal4-VP16 UAS-luciferase, luminescence, 20 h;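 also: Gal4-VP16 expression switched on by copper sulfate through the metallothionein promoter; potency is read from the fitted curve at half-maximal effect; nearly all actives have a fitted effect of over 50% in size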
Active calls of the source: *; ? = inconclusive; . = no result shown. In the library only some 21% were active in any assay of this set; here they are far more common. Unless noted, calls follow the shape of the dose curve; as a rule, active = well fitted curve in the direction sought with a large enough effect; inconclusive = small, poorly fitted or top-dose-only effect, or another doubt; inactive = no such curve, though single readings can be large; an effect the other way counts as inactive or inconclusive. % is scaled to controls: 0 for no effect and ±100 for the full control effect.

SMILES | DT40 TDP1 no CPT | RORgamma inh | TDP1 cell CPT | IL1B secr inh | ELG1 repair inh | Gal4-VP16 FLuc
CCc1ccc(-c2nc(CN3CCC(C(=O)NCCc4ccc(Cl)cc4)CC3)c(C)o2)cc1 | ? | . | -10% | . | . | .
CC(C)c1onc(C(=O)NCCc2ccccc2)c1[N+](=O)[O-] | ? | 0% | 21µM* | -12 | ? | 11%
COC(=O)c1cc(S(=O)(=O)N2CCN(c3cccc(OC)c3)CC2)cn1C | ? | -14% | -20% | -11 | 7% | 5%
CC(C)CCN1CCC(n2nccc2NC(=O)c2ccc3c(c2)OCO3)CC1 | -9% | -5% | 16% | -67* | ? | -4%
NC(=O)c1ccc(NC(=O)Cc2cccs2)cc1 | -3% | ? | -13% | 6 | ? | 23%
Cc1cccc(N2CCN(C(=O)Cn3cnc4c3c(=O)n(C)c(=O)n4C)CC2)c1C | 18µM* | -8% | 23µM* | 34 | 21µM* | 2%
CCOC(=O)C1=CN(CC)CCC1=O | -5% | . | -1% | 16 | . | .
Cn1c(=O)c2cc(NC(=O)Nc3cccnc3)ccc2n1Cc1ccc(Cl)cc1 | ? | . | ? | -6 | . | .
COc1ccc(CCNC(=O)c2ccc(NC(=O)CC3SC(N4CCCCC4)=NC3=O)cc2)cc1 (stereo unspecified) | ? | . | -15% | -8 | . | .
N#C/C(=N/Nc1ccc(OC(F)(F)F)cc1)C(N)=S | 1.6µM* | 4.5µM* | 2.3µM* | -64* | ? | 4.5µM*
Cn1nc(C(=O)NC2CCCCC2)c2ccccc2c1=O | -1% | 19% | -8% | -18 | ? | 1%
Nc1nc(CCl)nc(Nc2cccc3ccccc23)n1 | 3.3µM* | 11µM* | ? | -100* | ? | 10µM*
C[C@H](CO)N1C[C@H](C)[C@@H](CN(C)CC2CCCCC2)Oc2c(NS(=O)(=O)c3ccc(F)cc3)cccc2C1=O | -18% | . | ? | 33 | ? | .
Cc1cccc(NC(=S)Nc2cccc(C(F)(F)F)c2)n1 | ? | 1µM* | ? | 10 | ? | ?
CCCCC[C@@H](C)N1C[C@H](COCc2ccccc2)Oc2cc(N3CCC[C@@H]3CO)ccc2S1(=O)=O | 18µM* | . | ? | -27 | . | .
CC1Cc2ccccc2N1C(=O)c1ccc2nccnc2c1 (stereo unspecified) | -2% | 15% | -12% | 7 | -2% | 3%
Cc1cccc(C(=O)NCCNC(=O)c2cccc(C)c2)c1 | 29µM* | 41% | -17% | 74 | -5% | -9%
O=C(CNC(=S)N(Cc1ccccc1)Cc1ccccc1F)NCCc1ccccc1 | ? | 13µM* | -24% | -18 | ? | -28%
O=C(CNC(=O)c1ccccc1O)N/N=C/c1cc(Br)ccc1OC(=O)/C=C/c1ccco1 | 4.6µM* | 5.6µM* | 7.3µM* | 77 | 4.1µM* | -7%
COc1cc2ccccc2c2c1CCCC2=O | -24% | 4% | -10% | 31 | ? | -4%
CCN(CC)CCC(c1ccc(N(C)C)cc1)c1c(OC)cc(OC)c2ccc(=O)oc12 (stereo unspecified) | 13µM* | -2% | 10µM* | -2 | ? | -5%
